High-throughput results: PubChem BioAssay, Buhrlage Lab, Dana-Farber Cancer Institute and Novartis Institutes for BioMedical Research (Cambridge, Mass)
USP7 inh – inhibitors of human USP7 deubiquitinase | Q93009 | AID 1645854 | hit rate 0.3% among 47,000 | purified USP7, Ub-rhodamine cleavage fluorescence | inhibition, % at 20 µM
USP10 block – human USP10 deubiquitinase inhibition; purified USP10, Ub-rhodamine fluorescence, 60 min; inhibition, % at 20 µM; Q14694; hit rate 1.1% among 47,000
USP8 inh – blocks human USP8 ubiquitin-rhodamine cleavage; purified USP8, Ub-rhodamine cleavage fluorescence, 30 min; AID 1645853; P40818; inhibition, % at 20 µM; hit rate 4.2% among 47,000
Target sequence (P40818 whole entry, looked up): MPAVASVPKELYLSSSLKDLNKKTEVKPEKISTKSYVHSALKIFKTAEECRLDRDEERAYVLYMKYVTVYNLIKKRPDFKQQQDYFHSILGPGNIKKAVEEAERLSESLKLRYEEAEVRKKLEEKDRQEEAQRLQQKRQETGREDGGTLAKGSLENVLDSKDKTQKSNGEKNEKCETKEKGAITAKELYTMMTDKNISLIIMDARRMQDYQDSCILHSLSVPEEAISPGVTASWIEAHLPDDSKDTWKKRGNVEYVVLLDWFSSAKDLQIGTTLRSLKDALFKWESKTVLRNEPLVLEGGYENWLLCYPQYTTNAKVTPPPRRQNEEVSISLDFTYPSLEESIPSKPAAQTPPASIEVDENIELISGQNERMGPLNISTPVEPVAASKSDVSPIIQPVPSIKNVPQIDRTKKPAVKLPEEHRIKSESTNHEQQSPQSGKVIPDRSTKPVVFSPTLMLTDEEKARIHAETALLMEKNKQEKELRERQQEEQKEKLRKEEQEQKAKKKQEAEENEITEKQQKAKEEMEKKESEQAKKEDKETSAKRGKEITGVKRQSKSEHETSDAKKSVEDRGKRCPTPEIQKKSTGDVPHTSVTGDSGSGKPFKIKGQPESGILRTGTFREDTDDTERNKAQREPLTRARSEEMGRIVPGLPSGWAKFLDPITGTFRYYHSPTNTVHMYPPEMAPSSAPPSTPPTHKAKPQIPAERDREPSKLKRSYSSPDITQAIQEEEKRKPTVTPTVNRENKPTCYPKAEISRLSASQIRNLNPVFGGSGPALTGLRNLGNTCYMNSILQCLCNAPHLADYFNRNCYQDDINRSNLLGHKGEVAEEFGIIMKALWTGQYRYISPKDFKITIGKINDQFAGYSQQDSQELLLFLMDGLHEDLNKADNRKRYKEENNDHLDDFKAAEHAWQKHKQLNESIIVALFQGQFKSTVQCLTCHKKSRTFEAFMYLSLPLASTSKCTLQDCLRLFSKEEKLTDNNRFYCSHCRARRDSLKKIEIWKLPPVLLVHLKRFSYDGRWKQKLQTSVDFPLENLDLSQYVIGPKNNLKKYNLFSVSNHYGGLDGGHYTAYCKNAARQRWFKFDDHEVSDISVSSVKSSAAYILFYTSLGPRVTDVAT
UCHL1 block – human UCHL1 deubiquitinase inhibition; P09936; purified UCHL1, Ub-rhodamine cleavage fluorescence; inhibition, % at 20 µM; hit rate 0.2% among 47,000; AID 1645859
* hit, by the source's call. Sampled rows, rich in hits. Any-hit rate of the full collection: about 4.6%. No stated cut-off is given here; in the data, active means inhibition above about 30%; inactive means the rest.

SMILES	USP7 inh	USP10 block	USP8 inh	UCHL1 block
CCn1ccnc1CN1CCC(C2CC=CCN(Cc3ccc(F)cc3)C2=O)CC1 (configuration not stated)	-3	-6	-10	3
Cc1ccc(C(=O)N2CCCC3(CCCN3C)C2)cc1 (configuration not stated)	1	0	-29	1
Cc1ccc(NC(=O)Nc2ccc(C)n(CC(=O)Nc3ccccc3)c2=O)cc1	20	39*	45*	2
Cc1ccc(-n2nc(C(=O)NC3CCCCC3)c3ncn(C)c(=O)c32)cc1	1	-1	3	-2
O=c1cc(-c2cc3ccccc3oc2=O)c2ccc(O)cc2o1	-1	2	19	4
Cc1ccc(-n2cc(C(=O)Nc3ccc(Br)cc3C)c3ccccc3c2=O)cc1C	6	2	10	3
CCN1CCCC1CN(Cc1cc2ccc(C)cc2[nH]c1=O)C(=O)Nc1cccc(Cl)c1 (configuration not stated)	-9	-10	-1	-5
Cc1ccc(-c2c3c(=O)n(C)c(=O)n(C)c3cn2CC2CCCO2)cc1 (configuration not stated)	-2	-2	-109	-3
CCN1C(=O)c2cccnc2Sc2cc(NC(=O)Cc3cccc(OC)c3)ccc21	-7	-4	-8	-7
O=C(CCc1nnc2ccc(N3CCCCC3)nn12)NCCN1CCOCC1	3	0	41*	2
COc1ccccc1N1CCN(C(=O)CCC2=NS(=O)(=O)c3ccc(C)cc3N2)CC1	6	4	-88	3
CN1C(=O)c2cccnc2Sc2cc(NC(=O)COc3ccc(F)c(F)c3)ccc21	-6	-9	4	-4
Cc1cccc(OCCn2c(CCNC(=O)C3CCCCC3)nc3ccccc32)c1	-6	32*	48*	0
O=C(NCc1ccc2c(c1)OCO2)c1cc(-c2cc(Cl)ccc2O)n[nH]1	12	9	50*	5
Cc1cccc(C(CC(=O)Nc2ccc3c(c2)OCCO3)n2cccc2)c1 (configuration not stated)	-3	6	1	2
O=C(c1ccc(Cl)cc1)[C@@H]1[C@H](C(=O)OC(c2ccccc2)c2ccccc2)N2c3ccccc3C=CC2[C@@]12C(=O)Nc1ccccc12 (some centres not stated)	-15	-4	52*	-15
CCOC(=O)c1c(C)nn(-c2ccc(NC(=O)/C=C\C(=O)O)cn2)c1C	1	2	-1	-1
Cc1ccccc1NC(=O)Cc1nc(-c2cccc3ccccc23)cs1	-3	0	73*	-2
O=C(NC(Cc1ccccc1)c1nc2ccccc2[nH]1)C1CC1 (configuration not stated)	0	3	48*	12
CSc1ncccc1C(=O)NC1(O)C(=O)c2ccccc2C1=O	-90	41*	83*	34*
CCOc1ccc(C2=NC3(CCN(C(C)=O)CC3)NC(c3ccccc3O)C2)cc1 (configuration not stated)	-2	-1	10	0
Cc1cccc(NC(=O)Nc2cnn(-c3ncncc3N3CCOCC3)c2)c1C	-17	-1	-21	0
CC(C)CC(=O)Nc1cc(F)c2nc(N3CCOCC3)ccc2c1	-6	-8	80*	5
CCOC(=O)c1cc2c(ccn2C)n1CC(=O)NC(c1ccccc1)c1ccccc1	-2	-5	65*	-2
N#Cc1ccc(OCC(=O)Nc2ccc(-c3cn4ccsc4n3)cc2)cc1	10	-3	46*	2
SMILES	USP7 inh	USP10 block	USP8 inh	UCHL1 block
CCc1nc2c(NS(=O)(=O)c3ccc(F)cc3)cccn2n1	-9	-9	-11	-7
O=C(Oc1ccc(-c2nccc(-c3cccs3)n2)cc1)c1ccccc1	4	6	6	2
COc1ccc(-n2nnnc2CN2CCN(S(=O)(=O)c3ccc(F)cc3)CC2)cc1	1	1	0	0
COc1ccc(Oc2nc(F)c(Cl)c3c2N(CC2CCCO2)CCS3(=O)=O)cc1 (configuration not stated)	-25	5	69*	6
COc1ccc(C(C)NC(=O)c2cc(NC(C)=O)cc3nc(C)ccc23)cc1 (configuration not stated)	-10	-6	58*	11
COc1ccc2cc(-c3nc4cc(C)ccn4c3NCc3ccccc3)c(=O)[nH]c2c1	-23	-7	-195	-26
COc1ccc(NCc2nc3ccccc3n2Cc2ccccc2)cc1	-25	-3	90*	3
O=C(O)CCC(=O)C(O)c1ccccc1 (configuration not stated)	-5	0	0	3
Cc1ccc(C2CC(=O)Nc3c2c(C)nn3-c2nncc(-c3ccccc3)n2)cc1C (configuration not stated)	3	2	-18	3
COc1cc(OC)c(NC(C)C(=O)Nc2ccc3c(c2)OCO3)cc1Cl (configuration not stated)	-1	-4	37*	3
O=C(c1cc(-c2ccccc2)n[nH]1)N1CCC(Nc2cccnc2)C1 (configuration not stated)	-8	-10	58*	-8
NS(=O)(=O)c1ccc(CCNC(=O)COC(=O)c2cc(-c3ccc(Cl)cc3)nc3ccccc23)cc1	6	-4	66*	5
Cc1ncc(-c2ccccn2)c(-c2ccc(CNC(=O)Cc3sc(C)nc3C)cc2)n1	5	0	36*	2
CCC(C)NC(=O)Cn1c(=O)n(-c2ccccc2)c(=O)c2ccc(C(=O)NCc3ccco3)cc21 (configuration not stated)	-5	7	25	4
O=C(c1ccccc1)N1CCN(C(=O)c2cc(-c3cccnc3)n[nH]2)CC1	-1	0	6	-2
CCOC(=O)N1CCN(C2=Cc3ccccc3Sc3ccccc32)CC1	2	1	11	1
O=C(Cc1ccc(-n2c(=O)c3ccccc3n(CC(=O)Nc3ccc(Cl)cc3Cl)c2=O)cc1)NCc1ccco1	14	46*	56*	2
O=C(CSc1ncccc1C(=O)Nc1ccnn1Cc1cccnc1)Nc1ccc2c(c1)OCO2	-7	-7	45*	-4
CC(C)c1noc(-c2ccnc(-n3cnc(C(=O)NCC4CCCO4)c3)c2)n1 (configuration not stated)	-3	-1	-21	1
COCCN1Cc2c(C(=O)N3CCCC3C)ncn2-c2ccccc2S1(=O)=O (configuration not stated)	-1	-1	-1	0
Cc1[nH]c2ccccc2c1CCNC(=O)c1cc2cc(Cl)ccc2oc1=O	0	-3	56*	5
CCOc1ccc2[nH]c3c(=O)n(Cc4ccccc4)cnc3c2c1	2	6	10	-3
C#CCNC(=O)CC[C@H]1CNC(=O)[C@@H]2[C@@H](CCN2CC2CC2)N1C	1	1	6	0
Cc1ccc(NC(=O)c2cc(=O)n(C)c3c2c(=O)n(C)c(=O)n3C)cc1C	4	-3	2	-1
CC(C)CCN1C[C@H]2CCN(C(=O)c3ccnnc3)CC[C@H]2S1(=O)=O	3	0	0	-1
Cc1noc(-c2cc(=O)n(CC(=O)Nc3ccccc3Cl)c3ccccc23)n1	6	34*	9	2
Cc1nn(-c2ccccc2)c2c1N=C1C(Cl)=CC(Cl)=CN1C21C(=O)Nc2ccccc21 (configuration not stated)	65*	4	94*	15
COc1ccc2c(CCN=C(NC(=O)c3cc(OC)c(OC)c(OC)c3)Nc3nc(C)cc(C)n3)c[nH]c2c1	9	5	4	8
